# Paper PMC5540273 (PLoS ONE, 2017)
# System: TTK
# Conditions: concentration: 1 μM, replicates: in singlicate; n = 1
# 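Also: KINOMEscan kinase panel screen.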
row,SMILES,%Inh
1,CS(=O)(=O)c1ccc(-c2c(-c3ncn[nH]3)sc(N3CCOCC3)c2C#N)cc1,21%
2,CCn1c(-c2cccnc2O)nc2cnccc21 [SB-736715],0%
3,Cc1cc(-c2ccc3c(c2)CC[C@@H](N[C@@H](C)c2ccccc2)C3)cnc1N.Cl [GW412617],0%
4,COc1ccccc1CNC(=O)c1cc(C(=O)c2ccccc2C)c[nH]1 [GSK364507],0%
5,Cc1cccc(-c2nc(-c3ccc(S(C)(=O)=O)cc3)sc2-c2ccnc(NCCc3ccccc3)c2)c1,10%
6,CC(=O)Nc1nc2cnc(Nc3cc(NC(=O)c4cccc(CCC#N)c4)ccc3C)nc2s1,16%
7,Cc1cccc(-c2nc(C)cc(Nc3ccncc3)n2)n1 [GSK257997],0%
8,CS(=O)(=O)c1ccc(-c2nc3n(c2-c2ccncc2)CCC3)cc1 [SKF-105942],0%
9,Cl.c1ccc(-c2n[nH]cc2-c2ccnc(-c3ccc(CN4CCOCC4)cc3)c2)nc1 [GW776245],31%
10,Nc1ncnc2[nH]c(-c3ccccc3)nc12 [AH5015],0%
11,O=C(O)COc1ncnc2cc(-c3ccc4[nH]ncc4c3)sc12,0%
12,COc1cc2ncn(-c3cc(OCC4CCCO4)c(C(N)=O)s3)c2cc1OC (stereo not shown) [GSK204607],0%
13,Cc1ccc(NC(=O)Nc2cc(C(C)(C)C)nn2-c2ccccc2)cc1 [GSK1014915],4%
14,Cc1cccc(-c2nc(Nc3ccc4[nH]ncc4c3)c3ccccc3n2)n1 [GW857175],3%
15,CC(C)(C)c1ccc(C(=O)Nc2cn3cc(Cl)ccc3n2)cc1,0%
16,Cn1cncc1-c1ccc2ncnc(Nc3ccc(OCc4ccccc4)cc3)c2c1 [GW320571],19%
17,O=C(Nc1n[nH]c2nc(-c3nccs3)c(Br)cc12)C1CC1 [SB-742251],0%
18,CN1C(=O)C(Nc2ccc(Cl)c(C(=O)O)c2)=C(c2ccc(Cl)cc2)C1=O [SB-404290],22%

row,SMILES,%Inh
1,Cc1cc(N2Cc3ccccc3C2)nc(Nc2ccc(S(=O)(=O)N3CCOCC3)cc2)n1.Cl [GSK1669917],0%
2,CN(C)CCN(C)C(=O)c1cc(-c2ccncc2)c(-c2ccc(Cl)c(O)c2)o1.Cl.Cl [SB-710397],0%
3,Cc1csc(-c2nc(Nc3ccncc3)c3ccccc3n2)n1 [GW869640],35%
4,Cc1ccc(NC(=O)Nc2cccc(Cl)c2)cc1-c1ccc(C(=O)Nc2ccncc2)cc1 [GSK1398468],0%
5,O=C(Nc1n[nH]c2cc(-c3cccc(F)c3F)ccc12)C1CC1 [SB-733894],1%
6,O=C(Nc1ccccc1)Nc1cccc(Oc2ccc3nccn3n2)c1,0%
7,Cl.O=C(Nc1cccc(-c2nn3ncccc3c2-c2ccnc(Nc3cccnc3)n2)c1)c1c(F)cccc1F [GSK312879],0%
8,O=C(Nc1n[nH]c2nc(-c3nccs3)c(Br)cc12)C1CCCC1 [SB-742609],13%
9,COc1cc(Nc2nccc(N3CCC(NC(=O)Nc4cc(C)ccc4C)C3)n2)cc(OC)c1OC (stereo not shown) [GSK1379762],16%
10,COc1cc2nccc(Nc3ccc(NC(=O)c4ccc(C)cc4)c(O)c3)c2cc1OC.Cl [GW440132],0%
11,O=C(Nc1ccc2c(c1)OCO2)NC1CCN(c2ccnc(Nc3ccc(F)cc3)n2)C1 (stereo not shown) [GSK1379724],26%
12,O=C1NC(=O)C(N2CCc3ccccc32)=C1c1ccccc1Cl [SB-373598],65%
13,Fc1cccc(COc2nnc(-c3ccc4c(c3)CCO4)o2)c1,14%
14,Cc1cccc(-c2nc(Nc3cccc(C(N)=O)c3)c3ccccc3n2)n1 [GW876019],0%
15,Cc1c(O)cccc1Nc1ccnc2ccc(C(F)(F)F)cc12.Cl [GW466413],0%
16,COc1ccc(Nc2nccc(-c3cccc(NC(=O)c4cc5cc(F)ccc5[nH]4)c3)n2)cc1 [GSK1229782],13%
17,Cc1cc(NCC(c2ccccc2)c2ccccc2)nc(NCc2ccc(C(F)(F)F)cc2)n1 [GW497681],0%

# System: TXK
# Conditions: concentration: 1 μM, replicates: in singlicate; n = 1
row,SMILES,%Inh
1,CS(=O)(=O)c1ccc(-c2c(-c3ncn[nH]3)sc(N3CCOCC3)c2C#N)cc1,0%
2,CCn1c(-c2cccnc2O)nc2cnccc21 [SB-736715],0%
3,Cc1cc(-c2ccc3c(c2)CC[C@@H](N[C@@H](C)c2ccccc2)C3)cnc1N.Cl [GW412617],16%
4,COc1ccccc1CNC(=O)c1cc(C(=O)c2ccccc2C)c[nH]1 [GSK364507],27%
5,Cc1cccc(-c2nc(-c3ccc(S(C)(=O)=O)cc3)sc2-c2ccnc(NCCc3ccccc3)c2)c1,6%
6,CC(=O)Nc1nc2cnc(Nc3cc(NC(=O)c4cccc(CCC#N)c4)ccc3C)nc2s1,0%
7,Cc1cccc(-c2nc(C)cc(Nc3ccncc3)n2)n1 [GSK257997],0%
8,CS(=O)(=O)c1ccc(-c2nc3n(c2-c2ccncc2)CCC3)cc1 [SKF-105942],0%
9,Cl.c1ccc(-c2n[nH]cc2-c2ccnc(-c3ccc(CN4CCOCC4)cc3)c2)nc1 [GW776245],7%
10,Nc1ncnc2[nH]c(-c3ccccc3)nc12 [AH5015],34%
11,O=C(O)COc1ncnc2cc(-c3ccc4[nH]ncc4c3)sc12,14%
12,COc1cc2ncn(-c3cc(OCC4CCCO4)c(C(N)=O)s3)c2cc1OC (stereo not shown) [GSK204607],9%
13,Cc1ccc(NC(=O)Nc2cc(C(C)(C)C)nn2-c2ccccc2)cc1 [GSK1014915],0%
14,Cc1cccc(-c2nc(Nc3ccc4[nH]ncc4c3)c3ccccc3n2)n1 [GW857175],0%
15,CC(C)(C)c1ccc(C(=O)Nc2cn3cc(Cl)ccc3n2)cc1,0%
16,Cn1cncc1-c1ccc2ncnc(Nc3ccc(OCc4ccccc4)cc3)c2c1 [GW320571],34%
17,O=C(Nc1n[nH]c2nc(-c3nccs3)c(Br)cc12)C1CC1 [SB-742251],0%
18,CN1C(=O)C(Nc2ccc(Cl)c(C(=O)O)c2)=C(c2ccc(Cl)cc2)C1=O [SB-404290],0%

row,SMILES,%Inh
1,Cc1cc(N2Cc3ccccc3C2)nc(Nc2ccc(S(=O)(=O)N3CCOCC3)cc2)n1.Cl [GSK1669917],0%
2,CN(C)CCN(C)C(=O)c1cc(-c2ccncc2)c(-c2ccc(Cl)c(O)c2)o1.Cl.Cl [SB-710397],4%
3,Cc1csc(-c2nc(Nc3ccncc3)c3ccccc3n2)n1 [GW869640],0%
4,Cc1ccc(NC(=O)Nc2cccc(Cl)c2)cc1-c1ccc(C(=O)Nc2ccncc2)cc1 [GSK1398468],0%
5,O=C(Nc1n[nH]c2cc(-c3cccc(F)c3F)ccc12)C1CC1 [SB-733894],0%
6,O=C(Nc1ccccc1)Nc1cccc(Oc2ccc3nccn3n2)c1,0%
7,Cl.O=C(Nc1cccc(-c2nn3ncccc3c2-c2ccnc(Nc3cccnc3)n2)c1)c1c(F)cccc1F [GSK312879],1%
8,O=C(Nc1n[nH]c2nc(-c3nccs3)c(Br)cc12)C1CCCC1 [SB-742609],27%
9,COc1cc(Nc2nccc(N3CCC(NC(=O)Nc4cc(C)ccc4C)C3)n2)cc(OC)c1OC (stereo not shown) [GSK1379762],13%
10,COc1cc2nccc(Nc3ccc(NC(=O)c4ccc(C)cc4)c(O)c3)c2cc1OC.Cl [GW440132],10%
11,O=C(Nc1ccc2c(c1)OCO2)NC1CCN(c2ccnc(Nc3ccc(F)cc3)n2)C1 (stereo not shown) [GSK1379724],43%
12,O=C1NC(=O)C(N2CCc3ccccc32)=C1c1ccccc1Cl [SB-373598],28%
13,Fc1cccc(COc2nnc(-c3ccc4c(c3)CCO4)o2)c1,0%
14,Cc1cccc(-c2nc(Nc3cccc(C(N)=O)c3)c3ccccc3n2)n1 [GW876019],0%
15,Cc1c(O)cccc1Nc1ccnc2ccc(C(F)(F)F)cc12.Cl [GW466413],25%
16,COc1ccc(Nc2nccc(-c3cccc(NC(=O)c4cc5cc(F)ccc5[nH]4)c3)n2)cc1 [GSK1229782],17%
17,Cc1cc(NCC(c2ccccc2)c2ccccc2)nc(NCc2ccc(C(F)(F)F)cc2)n1 [GW497681],0%
